# Values joined by “and” are separate entries in the source; they are usually repeats but may differ in a detail not shown here. Equal values may be shown once. Some structures have more than one record in an assay (separate samples or runs), and their calls can disagree. Active and inactive are the calls of the source. How the source made its calls: active means hit-call score of the fitted dose curve at least 0.9, where 1 is the maximum; inactive means score below 0.9.
# Experiments:
# [1] = biological target: Paired box protein Pax-6 (Homo sapiens) (UniProt P26367); test: ATG_Pax6_CIS: Attagene CIS-FACTORIAL HepG2 Assay for human Paired Box 6 (PAX6) (AID 2282956); conditions: HepG2 CIS-FACTORIAL PAX6 reporter transcription, RNA readout; actives raise or lower the signal
# Paired box protein Pax-6 (Homo sapiens), sequence (P26367 whole entry, looked up): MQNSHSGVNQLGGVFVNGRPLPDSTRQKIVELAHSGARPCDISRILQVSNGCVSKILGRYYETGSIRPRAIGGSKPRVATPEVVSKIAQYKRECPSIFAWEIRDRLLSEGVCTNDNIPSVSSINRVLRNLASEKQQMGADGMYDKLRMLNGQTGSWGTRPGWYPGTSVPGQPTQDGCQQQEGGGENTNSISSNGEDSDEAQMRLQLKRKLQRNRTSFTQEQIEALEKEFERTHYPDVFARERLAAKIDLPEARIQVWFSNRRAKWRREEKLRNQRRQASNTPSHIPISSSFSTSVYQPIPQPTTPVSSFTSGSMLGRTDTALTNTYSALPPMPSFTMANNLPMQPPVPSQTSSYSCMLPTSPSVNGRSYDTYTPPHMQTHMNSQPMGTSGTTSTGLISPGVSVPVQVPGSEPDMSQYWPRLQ
# Summary of the method: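 Values derive from bidirectional curve fitting of reporter mRNA signal relative to DMSO. HepG2 cells bearing transfected cis-regulated MRTUs were exposed for 24 h; transcripts were read by RT-PCR and capillary electrophoresis.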
# [2] = ATG_PXRE_CIS: Attagene CIS-FACTORIAL HepG2 Assay for human Pregnane X Receptor Element (PXRE) (AID 2282957); conditions: HepG2 Attagene CIS-FACTORIAL PXRE reporter, mRNA; actives raise or lower the signal
# Summary of the method: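 Reporter transcripts under endogenous PXR-responsive cis-regulation quantified from total RNA of transfected HepG2 cells 24 h post-dosing, via RT-PCR with fluorescent primer extension and capillary electrophoresis. Gain or loss of signal fitted against DMSO baseline.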
# [3] = ATG_RORE_CIS: Attagene CIS-FACTORIAL HepG2 Assay for human RAR-related Orphan Receptor Element (RORE) (AID 2282959); conditions: HepG2 Attagene cis-factorial RORE reporter, mRNA; actives raise or lower the signal
# Summary of the method: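 RORE reporter transcripts reflecting endogenous factor activity were read after 24 h compound exposure of transfected HepG2 cells, using reverse transcription, PCR, fluorescent labelling and capillary electrophoresis sizing. Gain or loss fitted against DMSO.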
# [4] = ATG_Sox_CIS: Attagene CIS-FACTORIAL HepG2 Assay for human SRY-box transcription factor (SOX) (AID 2282960); conditions: HepG2 Attagene cis-factorial SOX reporter, mRNA; actives raise or lower the signal
# Summary of the method: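 Reporter transcripts, measured by RT-PCR and capillary electrophoresis of labelled fragments, report endogenous SOX transcription factor activity. Transiently transfected human HepG2 cells receive chemical for 24 h; changes in either direction are fitted relative to DMSO.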
# [5] = biological target: Transcription factor Sp1 (Homo sapiens) (UniProt P08047); test: ATG_Sp1_CIS: Attagene CIS-FACTORIAL HepG2 Assay for human Specificity Protein 1 (Sp1) (AID 2282961); conditions: HepG2 Sp1 cis-reporter transcription, actives raise or lower the signal
# Transcription factor Sp1 (Homo sapiens), sequence (P08047 whole entry, looked up): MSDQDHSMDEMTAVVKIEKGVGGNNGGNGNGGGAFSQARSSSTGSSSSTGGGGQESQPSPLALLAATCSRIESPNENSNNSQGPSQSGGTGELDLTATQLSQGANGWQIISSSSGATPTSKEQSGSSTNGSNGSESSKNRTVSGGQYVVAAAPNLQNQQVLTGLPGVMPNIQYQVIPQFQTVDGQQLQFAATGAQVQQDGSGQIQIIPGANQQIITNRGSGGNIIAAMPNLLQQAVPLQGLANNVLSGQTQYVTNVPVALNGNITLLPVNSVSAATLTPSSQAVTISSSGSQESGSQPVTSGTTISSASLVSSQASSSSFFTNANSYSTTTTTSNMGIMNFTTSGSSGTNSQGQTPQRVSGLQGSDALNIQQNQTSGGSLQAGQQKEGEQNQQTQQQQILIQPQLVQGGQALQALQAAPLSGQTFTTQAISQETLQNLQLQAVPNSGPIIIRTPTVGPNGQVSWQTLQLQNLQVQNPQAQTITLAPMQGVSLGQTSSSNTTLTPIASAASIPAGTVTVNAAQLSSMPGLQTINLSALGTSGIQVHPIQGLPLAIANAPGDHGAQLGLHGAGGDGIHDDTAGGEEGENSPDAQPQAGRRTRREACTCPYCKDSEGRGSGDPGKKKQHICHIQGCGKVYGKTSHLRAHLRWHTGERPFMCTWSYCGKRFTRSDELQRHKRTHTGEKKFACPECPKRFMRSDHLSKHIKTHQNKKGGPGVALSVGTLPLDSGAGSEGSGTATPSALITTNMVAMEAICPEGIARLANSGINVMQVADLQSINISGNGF
# Summary of the method: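 Read-out is reporter transcript level, measured by RT-PCR and fluorescent capillary electrophoresis after 24 h chemical treatment. System: transiently transfected HepG2 cells reporting endogenous transcription factor activity; gain or loss fitted against DMSO baseline.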
# [6] = ATG_SREBP_CIS: Attagene CIS-FACTORIAL HepG2 Assay for human Sterol Regulatory Element Binding (SREBP) (AID 2282962); conditions: HepG2 Attagene cis-factorial SREBP reporter, mRNA; actives raise or lower the signal
# Summary of the method: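 Values derive from bidirectional curve fitting with DMSO as baseline. The underlying measurement is reporter mRNA from cis-element-regulated units in transiently transfected HepG2, quantified by RT-PCR and capillary electrophoresis after 24 h exposure.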
# [7] = biological target: Signal transducer and activator of transcription 3 (Homo sapiens) (UniProt P40763); test: ATG_STAT3_CIS: Attagene CIS-FACTORIAL HepG2 Assay for human Signal Transducer and Activator of Transcription 3 (STAT3) (AID 2282963); conditions: HepG2, Attagene cis-factorial STAT3 reporter transcription; actives raise or lower the signal
# Signal transducer and activator of transcription 3 (Homo sapiens), sequence (P40763 whole entry, looked up): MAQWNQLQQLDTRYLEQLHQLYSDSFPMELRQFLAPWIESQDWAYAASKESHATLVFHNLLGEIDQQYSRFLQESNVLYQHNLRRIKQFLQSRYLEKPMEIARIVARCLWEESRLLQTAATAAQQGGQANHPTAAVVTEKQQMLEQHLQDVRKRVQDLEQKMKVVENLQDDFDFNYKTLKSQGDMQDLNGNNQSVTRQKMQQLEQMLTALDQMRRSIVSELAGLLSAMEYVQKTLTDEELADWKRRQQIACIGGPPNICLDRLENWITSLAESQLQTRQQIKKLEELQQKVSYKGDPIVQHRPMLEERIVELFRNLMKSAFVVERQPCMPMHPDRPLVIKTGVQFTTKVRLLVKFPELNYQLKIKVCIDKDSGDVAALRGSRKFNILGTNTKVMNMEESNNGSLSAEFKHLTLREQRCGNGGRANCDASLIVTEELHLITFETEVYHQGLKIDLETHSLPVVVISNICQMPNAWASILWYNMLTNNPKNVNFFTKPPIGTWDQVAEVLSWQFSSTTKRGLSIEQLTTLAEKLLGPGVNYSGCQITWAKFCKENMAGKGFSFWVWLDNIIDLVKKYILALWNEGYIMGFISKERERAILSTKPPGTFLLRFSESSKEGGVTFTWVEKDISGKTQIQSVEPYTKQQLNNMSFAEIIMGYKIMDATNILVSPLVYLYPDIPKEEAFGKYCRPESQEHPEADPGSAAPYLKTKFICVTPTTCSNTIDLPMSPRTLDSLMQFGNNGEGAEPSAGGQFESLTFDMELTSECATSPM
# Summary of the method: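 Readout is reporter transcript quantified by RT-PCR and capillary electrophoresis, with 6-FAM primer extension and HpaI digestion. Total RNA is taken 24 h after dosing transiently transfected HepG2 carrying cis-regulated reporter units. Bidirectional fit against DMSO.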
# [8] = ATG_TA_CIS: Attagene CIS-FACTORIAL HepG2 Assay for human TA Basal Promoter (AID 2282964); conditions: HepG2 Attagene CIS-factorial TA basal promoter reporter; actives raise or lower the signal
# Summary of the method: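 HepG2 cells transiently transfected with multiplexed cis-promoter reporter units, dosed 24 h. Reporter mRNA measured by RT-PCR, 6-FAM labelling, HpaI digestion and capillary electrophoresis; bidirectional fit versus DMSO baseline, serving as background control.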
# [9] = ATG_PPRE_CIS: Attagene CIS-FACTORIAL HepG2 Assay for human Peroxisome Proliferator-activated Response Element (PPRE) (AID 2282958); conditions: HepG2 PPRE cis-element reporter, Attagene transcription factor profiling; actives raise or lower the signal
# Summary of the method: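 Endogenous PPRE-driven transcription is measured in HepG2 cells carrying transfected multi-reporter constructs. Reporter transcripts are quantified by RT-PCR, HpaI digestion and capillary electrophoresis 24 h after dosing. DMSO baseline, bidirectional fit.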
# [10] = ATG_TCF_b_cat_CIS: Attagene CIS-FACTORIAL HepG2 Assay for human T-Cell-Factor with beta-catenin (TCF/b-cat) (AID 2282965); conditions: HepG2 TCF/beta-catenin cis-reporter transcription, actives raise or lower the signal
# Summary of the method: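 Measured: reporter mRNA in HepG2 transiently transfected with cis-promoter reporter units, 24 h after chemical addition. Fitting was bidirectional, DMSO as negative control.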
structure (smiles),measurement,setting,value
O=C(OCCCCCCOC(=O)c1ccccc1)c1ccccc1,outcome,[1],inactive
same,outcome,[2],inactive
same,outcome,[3],inactive
same,outcome,[4],inactive
same,outcome,[5],inactive
same,outcome,[6],inactive
same,outcome,[7],inactive
same,outcome,[8],inactive
NC(=O)c1nc(-c2cccc(-c3cc(F)ccc3OCC(F)(F)C(F)(F)F)c2)n[nH]1,AC50,[1],24.3 µM (active)
same,AC50,[2],8.11 µM (active)
same,outcome,[4],inactive
same,AC50,[5],16.9 µM (active)
same,AC50,[6],10.3 µM (active)
same,outcome,[7],inactive
same,AC50,[8],43.7 µM (active)
Oc1ccc2ccccc2c1,outcome,[1],inactive
same,outcome,[2],inactive
same,outcome,[3],inactive
same,outcome,[4],inactive
same,outcome,[5],inactive
same,outcome,[6],inactive
same,outcome,[7],inactive
same,outcome,[8],inactive
CCO[Si](CCCNC(N)=O)(OCC)OCC,outcome,[1],inactive
same,outcome,[2],inactive
same,outcome,[9],inactive
same,outcome,[3],inactive
same,outcome,[4],inactive
same,outcome,[5],inactive
same,outcome,[6],inactive
same,outcome,[7],inactive
same,outcome,[8],inactive
same,outcome,[10],inactive
CC(C)(C)c1cc(/C=C2\SC(N)=NC2=O)cc(C(C)(C)C)c1O,AC50,[1],14.5 µM (active)
same,AC50,[2],1.2 µM (active)
same,outcome,[3],inactive
same,outcome,[4],inactive
same,outcome,[5],inactive
same,AC50,[6],18.2 µM (active)
same,outcome,[7],inactive
same,outcome,[8],inactive
same,AC50,[10],16.3 µM (active)
CN(C[C@@H](CC[N+]12CCC(C3CCCCC3)(CC1)CC2)c1ccc(Cl)c(Cl)c1)C(=O)c1cc(C(F)(F)F)cc(C(F)(F)F)c1,outcome,[1],inactive
same,outcome,[2],inactive
same,outcome,[3],inactive
same,outcome,[4],inactive
same,outcome,[5],inactive
same,outcome,[6],inactive
same,outcome,[7],inactive
same,outcome,[8],inactive
same,outcome,[10],inactive
c1ccc2ccccc2c1,outcome,[1],inactive
same,outcome,[2],inactive
same,outcome,[9],inactive
same,outcome,[3],inactive
same,outcome,[4],inactive
same,outcome,[5],inactive
same,outcome,[6],inactive
same,outcome,[7],inactive
same,outcome,[8],inactive
same,outcome,[10],inactive
COc1cc(C(=O)NC2CCN(C)CC2)ccc1Nc1ncc2c(n1)N(C1CCCC1)CC(F)(F)C(=O)N2C,AC50,[1],3.75 µM (active)
same,AC50,[2],1.01 µM (active)
same,outcome,[9],inactive
same,AC50,[3],3.55 µM (active)
same,outcome,[4],inactive
same,AC50,[5],0.525 µM (active)
same,AC50,[6],1.56 µM (active)
same,outcome,[7],inactive
same,outcome,[8],inactive
same,AC50,[10],4.26 µM (active)
CC(C)(c1cc(Br)c(O)c(Br)c1)c1cc(Br)c(O)c(Br)c1,AC50,[1],46 µM (active) and 42.9 µM (active)
same,AC50,[2],7.93 µM (active) and 8.01 µM (active)
same,AC50,[4],41.4 µM (active) and 43.4 µM (active)
same,AC50,[5],39.3 µM (active) and 31.9 µM (active)
same,AC50,[6],31.7 µM (active) and 23 µM (active)
same,outcome,[7],inactive
same,AC50,[8],23.2 µM (active)
same,outcome,[8],inactive
O=C(O)Cc1cc(I)c(Oc2ccc(O)c(I)c2)c(I)c1,outcome,[1],inactive
same,AC50,[2],26.3 µM (active) and 26.1 µM (active) and 7.66 µM (active)
same,AC50,[3],34.9 µM (active) [middle of 4 runs]
same,outcome,[4],inactive
same,outcome,[5],inactive
same,AC50,[6],11.4 µM (active)
same,outcome,[6],inactive
same,outcome,[7],inactive
same,outcome,[8],inactive
c1ccc2n[nH]nc2c1,outcome,[1],inactive
same,outcome,[2],inactive
same,outcome,[9],inactive
same,outcome,[3],inactive
same,outcome,[4],inactive
same,outcome,[5],inactive
same,outcome,[6],inactive
same,outcome,[7],inactive
same,outcome,[8],inactive
same,outcome,[10],inactive
Cc1cc(F)ccc1-c1cc(N2CC[C@@H](O)[C@H]2CO)ncc1N(C)C(=O)C(C)(C)c1cc(C(F)(F)F)cc(C(F)(F)F)c1,outcome,[1],inactive
same,AC50,[2],0.35 µM (active)
same,outcome,[9],inactive
same,outcome,[3],inactive
same,outcome,[4],inactive
same,outcome,[5],inactive
same,outcome,[6],inactive
same,outcome,[7],inactive
same,outcome,[8],inactive
same,outcome,[10],inactive
CO[C@H]1/C=C/O[C@@]2(C)Oc3c(C)c(O)c4c(O)c(c(/C=N/N5CCN(C)CC5)c(O)c4c3C2=O)NC(=O)/C(C)=C\C=C\[C@H](C)[C@H](O)[C@@H](C)[C@@H](O)[C@@H](C)[C@H](OC(C)=O)[C@@H]1C,outcome,[1],inactive
same,AC50,[2],461 nM (active) and 369 nM (active)
same,outcome,[9],inactive
same,outcome,[3],inactive
same,outcome,[4],inactive
same,outcome,[5],inactive
same,outcome,[6],inactive
same,outcome,[7],inactive
same,outcome,[8],inactive
same,outcome,[10],inactive
CC1(C)NC(=O)N(c2ccc([N+](=O)[O-])c(C(F)(F)F)c2)C1=O,outcome,[1],inactive
same,AC50,[2],27.5 µM (active) and 6.9 µM (active) and 27.3 µM (active)
same,outcome,[3],inactive
same,outcome,[4],inactive
same,outcome,[5],inactive
same,outcome,[6],inactive
same,outcome,[7],inactive
same,outcome,[8],inactive
same,outcome,[10],inactive
CC(C)(C)c1csc(-c2cc3cc(OCc4ccccc4CC(=O)O)ccc3o2)n1,AC50,[1],7.32 µM (active)
same,outcome,[2],inactive
same,AC50,[9],33.4 µM (active)
same,outcome,[4],inactive
same,outcome,[5],inactive
same,AC50,[6],6.91 µM (active)
same,outcome,[7],inactive
same,AC50,[8],6.62 µM (active)
Clc1ccccc1C(c1ccccc1)(c1ccccc1)n1ccnc1,AC50,[1],11.1 µM (active)
same,AC50,[2],0.589 µM (active)
same,AC50,[3],11.1 µM (active)
same,AC50,[4],11.1 µM (active)
same,outcome,[5],inactive
same,AC50,[6],3 µM (active)
same,outcome,[7],inactive
same,AC50,[8],11.1 µM (active)
same,outcome,[10],inactive
COCC(C)OCC(C)OCC(C)O (configuration not stated),outcome,[1],inactive
same,outcome,[2],inactive
same,outcome,[9],inactive
same,outcome,[3],inactive
same,outcome,[4],inactive
same,outcome,[5],inactive
same,outcome,[6],inactive
same,outcome,[7],inactive
same,outcome,[8],inactive
same,outcome,[10],inactive
OCCO,outcome,[1],inactive
same,outcome,[2],inactive
same,outcome,[9],inactive
same,outcome,[4],inactive
same,outcome,[5],inactive
same,outcome,[6],inactive
same,outcome,[7],inactive
same,outcome,[8],inactive
c1ccc(C[n+]2cccc3ccccc32)cc1,outcome,[1],inactive
same,outcome,[2],inactive
same,outcome,[9],inactive
same,outcome,[3],inactive
same,outcome,[4],inactive
same,outcome,[5],inactive
same,outcome,[6],inactive
same,outcome,[7],inactive
same,outcome,[8],inactive
same,outcome,[10],inactive
CCN(CC)C(=O)c1cc(S(=O)(=O)Cc2ccccc2)c(N2CCC(c3ccccc3)CC2)cc1N(CC)CCN(C)C,outcome,[1],inactive
same,AC50,[2],0.126 µM (active)
same,outcome,[9],inactive
same,outcome,[3],inactive
same,outcome,[4],inactive
same,outcome,[5],inactive
same,AC50,[6],0.926 µM (active)
same,outcome,[7],inactive
same,outcome,[8],inactive
same,outcome,[10],inactive
